Potency data for 36 molecules are collected here from PubChem BioAssay (NCATS).

Results filed as inconclusive are left out. Where a call stands in place of a potency, no number is given. Active and inactive are the calls of the source. The call rests on the fitted dose curve; in most records, active means well fitted cell-killing curve with a large enough effect; inconclusive means small, poorly fitted or top-dose-only effect; inactive means no such curve, though single readings can be large or run the other way.
Potency means the concentration at half of the fitted maximal effect.

The first test in a line: qHTS of pediatric cancer cell lines to identify multiple opportunities for drug repurposing: Primary screen for Saos-2 cells (AID 1347097). Further: nearly all actives have a fitted effect of over 40% in size. To be noted: Saos-2 viability, CellTiter-Glo ATP luminescence, 48 h; series mostly up to 46 µM. The essentials: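 Luminescence from CellTiter-Glo served as readout of metabolically active cells after 48 h compound exposure. Titrations: MIPE 11-point, from 0.78 nM; NPC 8-point, from 0.59 nM (final). Concentration-response curves came straight from the primary screen.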
On the technique in general: Quantitative high-throughput screening tests each substance at several concentrations.
Consider `COc1cc2c(cc1OC)CN(C(=O)[C@H](C)N[C@@H](CCc1ccccc1)C(=O)O)[C@H](C(=O)O)C2`, for which the Potency result was “inactive”.

For the molecule `CC(=O)OCC(=O)Nc1cc(C#N)cc(NC(=O)COC(C)=O)c1Cl`, the Potency result is “inactive”.

On to `C[C@]12CCC(=O)C=C1CC[C@@H]1[C@@H]2[C@@H](O)C[C@@]2(C)[C@H]1CC[C@]2(O)C(=O)COC(=O)CCC(=O)O`, for which the Potency result was “inactive”.

As for `CC1(C)S[C@@H]2[C@H](NC(=O)C(c3ccccc3)S(=O)(=O)O)C(=O)N2[C@H]1C(=O)O` (some centres undefined), the Potency result is “inactive”.

As for `CCc1cc2cc(OC)c(OC)cc2c(Cc2ccccc2)n1`, the Potency entry was “inactive”.

In the case of `CC(=O)Nc1ccc(S(=O)(=O)Nc2cc(C)on2)cc1`, the Potency result is “inactive”.

For `CCNC(=O)NCCCOc1cccc(CN2CCCCC2)c1`, the Potency entry is “inactive”.

Consider `OCCCc1ccccc1`, for which the Potency entry was “inactive”.

Regarding `CN1CCC(N(Cc2cccs2)c2ccccc2)CC1`, the Potency was 21.1 µM (active).

Take `O=c1[nH]c2ccccc2c(=O)n1CCCl`: the Potency result was “inactive”.

On to `CCCCCC1Nc2cc(C(F)(F)F)c(S(N)(=O)=O)cc2S(=O)(=O)N1` (centres undefined), for which the Potency entry was “inactive”.

On to `CCCC(=O)O[C@]1(C(=O)COC(=O)CC)CC[C@H]2[C@@H]3CCC4=CC(=O)CC[C@]4(C)[C@H]3[C@@H](O)C[C@@]21C`, for which the Potency result is “inactive”.

Turning to `CC(C)C(=O)Nc1cccc(C(F)(F)F)c1`, the Potency result was “inactive”.

Regarding `OC1(c2ccc(Cl)cc2)CCNCC1`, the Potency entry was “inactive”.

On to `CCOc1c(N2CCOCC2)cnn(C)c1=O`, for which the Potency result is “inactive”.

For `CCOc1ncc(F)c(=O)[nH]1`, the Potency result was “inactive”.

For the molecule `O=C(OCC(COC(=O)c1cccnc1)(COC(=O)c1cccnc1)COC(=O)c1cccnc1)c1cccnc1`, the Potency entry is “inactive”.

For `CC(=O)Nc1c(I)c(NC(C)=O)c(I)c(C(=O)O)c1I`, the Potency entry is “inactive”.

Consider `C=CC[N+]1([C@H]2C[C@H]3[C@@H]4CC[C@H]5C[C@H](OC(C)=O)[C@@H](N6CCCCC6)C[C@]5(C)[C@H]4CC[C@]3(C)[C@H]2OC(=O)CC)CCCCC1`, for which the Potency result is “inactive”.

As for `OC1(c2ccc(Cl)c(C(F)(F)F)c2)CCN(CCCC(c2ccc(F)cc2)c2ccc(F)cc2)CC1`, the Potency is 11.9 µM (active).

Regarding `COC(=O)/C=C(/C)N`, the Potency result was “inactive”.

Regarding `Nc1nc2ccccc2n1Cc1ccc(F)cc1`, the Potency entry was “inactive”.

Regarding `CN(C)C(=O)CNC(=O)Cc1ccccc1`, the Potency entry is “inactive”.

`CCCCNc1ccc(C(=O)OCCN(CC)CC)cc1`: the Potency result is “inactive”.

`O=C1CCCc2c(O)cccc21`: the Potency entry is “inactive”.

Consider `CC(Oc1c(Cl)cccc1Cl)C1=NCCN1` (centres undefined), for which the Potency result is “inactive”.

On to `COC(=O)c1cc(S(N)(=O)=O)ccc1OC`, for which the Potency entry is “inactive”.

In the case of `Nc1ccc([N+](=O)[O-])c(C(F)(F)F)c1`, the Potency result was “inactive”.

The next test is described as follows: qHTS of pediatric cancer cell lines to identify multiple opportunities for drug repurposing: Primary screen for SK-N-SH cells (AID 1347098). Further: nearly all actives have a fitted effect of over 65% in size. The conditions noted are these: SK-N-SH viability, CellTiter-Glo luminescence, 48 h; series mostly up to 57 µM. The essentials:
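Cells (500-1,000/well) rested 5 h, then received compounds for 48 h; metabolically active cells were measured by CellTiter-Glo luminescence. Final concentrations spanned up to 46 µM (MIPE, 11-point) or 0.59 nM-46 µM (NPC, 8-point) in primary screens, 11-point in follow-ups.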
`CC(C)=CCNc1ncnc2c1ncn2[C@@H]1O[C@H](CO)[C@@H](O)[C@H]1O`: the Potency was 5.45 µM (active).

For the molecule `COc1cc2c(cc1OC)CN(C(=O)[C@H](C)N[C@@H](CCc1ccccc1)C(=O)O)[C@H](C(=O)O)C2`, the Potency entry is “inactive”.

Turning to `O=C(O)[C@@H](O)[C@H](O)[C@H](O)[C@@H](O)C(=O)O`, the Potency result is “inactive”.

`CC(=O)OCC(=O)Nc1cc(C#N)cc(NC(=O)COC(C)=O)c1Cl`: the Potency result is “inactive”.

`O=C(Nc1ccc(S(=O)(=O)N2CCOCC2)cc1)c1cc(Cl)ccc1NS(=O)(=O)c1ccc(Cl)s1`: the Potency result is “inactive”.

For `C[C@]12CCC(=O)C=C1CC[C@@H]1[C@@H]2[C@@H](O)C[C@@]2(C)[C@H]1CC[C@]2(O)C(=O)COC(=O)CCC(=O)O`, the Potency result was “inactive”.

For `CC1(C)S[C@@H]2[C@H](NC(=O)C(c3ccccc3)S(=O)(=O)O)C(=O)N2[C@H]1C(=O)O` (some centres undefined), the Potency entry is “inactive”.

Turning to `CC(=O)Nc1ccc(S(=O)(=O)Nc2cc(C)on2)cc1`, the Potency result is “inactive”.

On to `CCNC(=O)NCCCOc1cccc(CN2CCCCC2)c1`, for which the Potency result was “inactive”.

For `OCCCc1ccccc1`, the Potency entry is “inactive”.

For the molecule `O=c1[nH]c2ccccc2c(=O)n1CCCl`, the Potency result is “inactive”.

As to `CCCCCC1Nc2cc(C(F)(F)F)c(S(N)(=O)=O)cc2S(=O)(=O)N1` (centres undefined), the Potency result was “inactive”.

For the molecule `CCCC(=O)O[C@]1(C(=O)COC(=O)CC)CC[C@H]2[C@@H]3CCC4=CC(=O)CC[C@]4(C)[C@H]3[C@@H](O)C[C@@]21C`, the Potency entry was “inactive”.

On to `CC(C)C(=O)Nc1cccc(C(F)(F)F)c1`, for which the Potency entry was “inactive”.

As for `OC1(c2ccc(Cl)cc2)CCNCC1`, the Potency result is “inactive”.

Turning to `Cc1cccc(C)c1NC(=O)c1ccc(N)cc1`, the Potency entry was “inactive”.

On to `CCOc1c(N2CCOCC2)cnn(C)c1=O`, for which the Potency result is “inactive”.

As for `CCOc1ncc(F)c(=O)[nH]1`, the Potency result is “inactive”.

As for `CC(=O)Nc1c(I)c(NC(C)=O)c(I)c(C(=O)O)c1I`, the Potency result was “inactive”.

Take `C=CC[N+]1([C@H]2C[C@H]3[C@@H]4CC[C@H]5C[C@H](OC(C)=O)[C@@H](N6CCCCC6)C[C@]5(C)[C@H]4CC[C@]3(C)[C@H]2OC(=O)CC)CCCCC1`: the Potency result is “inactive”.

As to `OC1(c2ccc(Cl)c(C(F)(F)F)c2)CCN(CCCC(c2ccc(F)cc2)c2ccc(F)cc2)CC1`, the Potency was 24.4 µM (active).

For `COC(=O)/C=C(/C)N`, the Potency entry is “inactive”.

Regarding `Nc1nc2ccccc2n1Cc1ccc(F)cc1`, the Potency entry is “inactive”.

As for `CCCc1ccc(OCC(=O)N2CCN(C(=O)COc3ccc(CCC)cc3OC)CC2)c(OC)c1`, the Potency entry is “inactive”.

In the case of `CCC(=O)O[C@]1(C(=O)COC)[C@@H](C)C[C@H]2[C@@H]3CCC4=CC(=O)C=C[C@]4(C)C3(F)[C@@H](O)C[C@@]21C` (some centres undefined), the Potency entry is “inactive”.

`CN(C)C(=O)CNC(=O)Cc1ccccc1`: the Potency entry is “inactive”.

In the case of `CCCCNc1ccc(C(=O)OCCN(CC)CC)cc1`, the Potency entry was “inactive”.

In the case of `O=C1CCCc2c(O)cccc21`, the Potency entry was “inactive”.

Regarding `CC(C)(C)C(O)/C=C/c1ccc2c(c1)OCO2` (centres undefined), the Potency entry is “inactive”.

As for `COC(=O)c1cc(S(N)(=O)=O)ccc1OC`, the Potency entry is “inactive”.

Consider `C/C=C(/C(=C/C)c1ccc(OC(C)=O)cc1)c1ccc(OC(C)=O)cc1`, for which the Potency result is “inactive”.
